{"source": "PubChem BioAssay AID435022", "about": "(Sanford-Burnham Center for Chemical Genomics, 2010)", "note": "In all, about 330,000 compounds went through this assay and about 1,100 (0.33%) were called active. The sample as a whole holds a higher share of actives than the screen did. Unmarked numbers belong to inactive results. Rule as the data show it: active = inhibition above about 35%; inactive = the rest."}
{"experiment": "inhibitors of PMA/ionomycin-induced NF-kB reporter, 697 cells, primary screen, B-cell NF-kB inhibitor project, cell-based, luminescence, uHTS (AID 435022)", "details": "697 B-cell NF-kB luciferase reporter, 16 h, at 4 µM, stronger effect = higher value"}
{"smiles": "O=S1(=O)N=C(N(CCO)/N=C/c2ccccc2F)c2ccccc21", "inhibition": "11.3%"}
{"smiles": "CC(=O)Nc1ccc(S(=O)(=O)NC2(C(F)(F)F)C(=O)Nc3c2c(=O)[nH]c(=O)n3Cc2ccccc2)cc1", "note": "(stereo not drawn)", "inhibition": "3.75%"}
{"smiles": "C/C(=N\\Nc1nc(Nc2ccccc2)nc(N2CCOCC2)n1)c1cccs1", "inhibition": "39.3% (active)"}
{"smiles": "Cc1ccc(/C=C2/SC(=S)N(CCC(=O)NCCCN3CCOCC3)C2=O)cc1", "inhibition": "-16.3%"}
{"smiles": "COc1ccc(OCC(=O)N2CCN(C(=O)c3cccs3)CC2)cc1", "inhibition": "26.7%"}
{"smiles": "CC(C)(C)C(=O)NCCCNc1ccc([N+](=O)[O-])cc1", "inhibition": "14.1%"}
{"smiles": "Cn1c(=O)cc(SCC(=O)N2CCCC2)c2cc(Cl)ccc21", "inhibition": "52.4% (active)"}
{"smiles": "COC(=O)c1c(NC(=O)COC(=O)[C@@H](NS(=O)(=O)c2ccccc2)C(C)C)sc2c1CCC2", "inhibition": "10.3%"}
{"smiles": "CC12CN3CCN(CC(C3)/C1=N\\NC(=O)c1ccccc1N)C2", "inhibition": "-5.67%"}
{"smiles": "COc1ccc(-c2cc(C(=O)NCCCN3CCOCC3)no2)cc1", "inhibition": "28.1%"}
{"smiles": "CC(Sc1nc2c([nH]c3ccccc32)c(=O)n1C)c1ccccc1", "note": "(stereo not drawn)", "inhibition": "-2.36%"}
{"smiles": "NCCCC[C@@H]1NC(=O)[C@H](CCC(=O)O)NC(=O)c2cc([N+](=O)[O-])cc(I)c2NCC[C@@H](C(N)=O)NC1=O", "inhibition": "18.3%"}
{"smiles": "Cc1ccccc1-c1cc(C(=O)NCc2cccs2)n(CC2CC(c3cccnc3)=NO2)n1", "note": "(stereo not drawn)", "inhibition": "-9.9%"}
{"smiles": "C=CCN1C(=NC(=O)COc2ccccc2)SC2CS(=O)(=O)CC21", "note": "(stereo not drawn)", "inhibition": "-20.6%"}
{"smiles": "CNC(=O)c1csc(Cc2c(Cl)sc3ccc(Cl)cc23)n1", "inhibition": "-20.2%"}
{"smiles": "O=C(O)c1n[nH]nc1-c1ccccc1", "inhibition": "14.7%"}
{"smiles": "COc1ccc(C(=O)CSc2n[nH]c(N)n2)cc1", "inhibition": "4.97%"}
{"smiles": "CC(C)n1cnc2c(Nc3cccc(Cl)c3)nc(N(CCO)CCCO)nc21", "inhibition": "-41.1%"}
{"smiles": "Cc1cc(C(=O)O)c(S(C)(=O)=O)s1", "inhibition": "4.07%"}
{"smiles": "COc1ccc(CNC(=O)C2CCCC2)cc1", "inhibition": "9.55%"}
{"smiles": "CC(=O)N(OCc1ccc(OC(C)C)c(Cl)c1)C(C)=O", "inhibition": "-2.83%"}
{"smiles": "CCOC(=O)CSc1nnc(CNC(=O)c2cccs2)n1-c1ccccc1", "inhibition": "9.72%"}
{"smiles": "COC1(C2=NCCN2)COc2ccccc2O1", "note": "(stereo not drawn)", "inhibition": "17.1%"}
{"smiles": "CC1(C)Oc2ccc3ccc(=O)oc3c2/C(=C/NCCO)C1=O", "inhibition": "5.05%"}
{"smiles": "Cc1cc(C(=O)CSc2nc(N)cc(=O)[nH]2)c(C)n1-c1cccc(F)c1", "inhibition": "-32.2%"}
{"smiles": "CNC(=O)c1ccc(NC(=O)c2cccc(C(F)(F)F)c2)cc1", "inhibition": "40.3% (active)"}
{"smiles": "COc1ccc(CCNC(=S)N2CCN(S(=O)(=O)c3ccc(F)cc3)CC2)cc1", "inhibition": "-1.95%"}
{"smiles": "c1ccc(Cc2cc[n+](Cc3ccccc3)cc2)cc1", "inhibition": "-7.68%"}
{"smiles": "O=C(O)CN(Cc1ccco1)S(=O)(=O)c1ccccc1", "inhibition": "18.8%"}
{"smiles": "COc1ccc(C(=O)n2nc(-c3ccc(Cl)cc3)nc2N)cc1OC", "inhibition": "39.3% (active)"}
{"smiles": "Cc1cc(=O)oc2c(C(=O)c3ccccc3)c(OCC(N)=O)ccc12", "inhibition": "-14.5%"}
{"smiles": "NC(=O)C1CCN(C(=O)CC2C(=O)NCCN2Cc2cccc(Oc3ccccc3)c2)CC1", "note": "(stereo not drawn)", "inhibition": "-2.05%"}
{"smiles": "O=C(Cn1cnc2ccccc2c1=O)NNC(=O)c1ccccc1F", "inhibition": "1.67%"}
{"smiles": "CCOC(=O)CSC1=N/C(=C/c2ccc(-n3cncn3)cc2)C(=O)N1C(C)=O", "inhibition": "6.08%"}
{"smiles": "CC1CCCCN1C(=O)Cn1c(=O)oc2cc(S(=O)(=O)N3CCCCC3)ccc21", "note": "(stereo not drawn)", "inhibition": "4.87%"}
{"smiles": "O=C(Nc1ccc2c(c1)OCO2)c1ccc(N2C(=O)c3ccccc3C2=O)cc1", "inhibition": "-7.07%"}
{"smiles": "OCCN1CCN(C(=S)c2ccc(-c3ccccc3)cc2)CC1", "inhibition": "55.1% (active)"}
{"smiles": "O=C(Cc1ccccc1)N1CCN(S(=O)(=O)c2ccc([N+](=O)[O-])cc2)CC1", "inhibition": "4.38%"}
{"smiles": "O=C(CS(=O)(=O)Cc1ccccc1)Nc1cccnc1", "inhibition": "-24.8%"}
{"smiles": "O=C(Nc1ccccc1N1CCN(C(=O)c2ccccc2)CC1)c1ccco1", "inhibition": "6.77%"}
{"smiles": "COc1ccc(NC(=O)CSc2nc(SC)ns2)c(OC)c1", "inhibition": "-40%"}
{"smiles": "O=C(NCc1ccccc1CN1CCCC1)C1CCN(S(=O)(=O)c2ccc(Cl)cc2)CC1", "inhibition": "-7.16%"}
{"smiles": "CCn1c(O)c(N=NC2=NC(=O)CS2)c2cc(C)ccc21", "inhibition": "44.4% (active)"}
{"smiles": "O=C(NCCCN1CCOCC1)c1cc(-c2cccc(O)c2)on1", "inhibition": "14.1%"}
{"smiles": "Cc1cccc(C(=O)Nc2ccc(C(=O)/C=C/c3cccs3)cc2)c1", "inhibition": "6.21%"}
{"smiles": "Cn1nccc1C(=O)NC1CCCc2c1cnn2-c1ccccc1F", "note": "(stereo not drawn)", "inhibition": "62.7% (active)"}
{"smiles": "CCCCc1nnc(NC(=O)CSc2nc(N)cc(=O)[nH]2)s1", "inhibition": "13.3%"}
{"smiles": "Cc1ccc(O)c(NC(=O)COc2cc(C)ccc2C)c1", "inhibition": "40.5% (active)"}
{"smiles": "CC(C)(C)c1ccc(Oc2ccc(N)cc2)cc1", "inhibition": "79% (active)"}
{"smiles": "CCc1ccnc(NC(=O)Nc2ccc(OCc3ccccc3)cc2)c1", "inhibition": "6.55%"}
{"smiles": "O=C(CN1CCN(c2ccc(O)cc2)CC1)NC1CCCc2ccccc21", "note": "(stereo not drawn)", "inhibition": "6.1%"}
{"smiles": "Cn1nc(C(F)(F)F)cc1-c1ccc(/C=C(\\C#N)C(=O)c2cccc(C(F)(F)F)c2)s1", "inhibition": "-34.9%"}
{"smiles": "COc1ccccc1NC(=O)C1=C(C)Nc2nnnn2C1c1cccc(Br)c1", "note": "(stereo not drawn)", "inhibition": "-22.3%"}
{"smiles": "O=C1c2ccccc2S(=O)(=O)N1Cc1c(F)cccc1Cl", "inhibition": "-1.55%"}
{"smiles": "CCCC(C)NC(=O)C1CCN(C(=O)C2CC(=O)N(c3ccc(C)cc3)C2)CC1", "note": "(stereo not drawn)", "inhibition": "10.2%"}
{"smiles": "Cc1cc2ccccc2n1CCC(=O)O", "inhibition": "13.8%"}
{"smiles": "O=C(CSc1nc(Nc2ccccc2)nc(N2CCOCC2)n1)Nc1cc(Cl)ccc1O", "inhibition": "-4.18%"}
{"smiles": "C[C@@H]1O[C@@H](OC[C@H]2O[C@@H](Oc3c(-c4ccc(O)cc4)oc4cc(O)cc(O)c4c3=O)[C@H](O)[C@@H](O)[C@@H]2O)[C@H](O)[C@H](O)[C@H]1O", "inhibition": "3.19%"}
{"smiles": "Cc1oc2c(C)c3oc(=O)c(CC(=O)N[C@@H](CC(C)C)C(=O)N[C@@H](Cc4ccccc4)C(=O)O)c(C)c3cc2c1C", "inhibition": "22.3%"}
{"smiles": "COC(=O)c1cc(OC)c(OC)cc1NC(=O)C1CCCO1", "note": "(stereo not drawn)", "inhibition": "6.92%"}
{"smiles": "CCN1C(=O)[C@H]2[C@@H](c3ccc(C)cc3)N3C(=O)N(c4cccc(Br)c4)C(=O)[C@@]3(CC)[C@H]2C1=O", "inhibition": "-2.44%"}
{"smiles": "COc1cc(/C=C2/SC(=S)N(Cc3ccccc3)C2=O)cc(OC)c1O", "inhibition": "18.2%"}
{"smiles": "CCc1ccc(CNC(=O)CCc2nc(-c3cccs3)no2)cc1", "inhibition": "-6.74%"}
{"smiles": "O=C(O)CCn1c(O)c(C=C2N=c3ccccc3=N2)sc1=S", "inhibition": "55.2% (active)"}
{"smiles": "O=C(Nc1ccc2c(c1)OCO2)C1CC(c2c(F)cccc2Cl)=NO1", "note": "(stereo not drawn)", "inhibition": "10.7%"}
{"smiles": "O=C(CCCC(=O)N1CCN(c2cccc(Cl)c2)CC1)c1ccccc1", "inhibition": "5.77%"}
{"smiles": "OCCCNc1nccc(-c2cc(Nc3cccc(Cl)c3)ncn2)n1", "inhibition": "67.2% (active)"}
{"smiles": "Cn1c(=O)n(C)c2cc(C(=O)Nc3ccc(Br)cc3)ccc21", "inhibition": "9.51%"}
{"smiles": "O=C(CSc1nc(-c2ccccc2)cs1)Nc1cccc([N+](=O)[O-])c1", "inhibition": "1.61%"}
{"smiles": "Cc1ccccc1Cn1c2ccccc2c2cnn(CC(=O)NCc3ccco3)c(=O)c21", "inhibition": "-4.9%"}
{"smiles": "COc1cccc(Oc2ccc(N)cc2)c1", "inhibition": "-22.3%"}
{"smiles": "CCOc1ccc(C(c2c(C)[nH][nH]c2=O)c2c(C)[nH][nH]c2=O)cc1OCC", "inhibition": "35.5% (active)"}
{"smiles": "Cc1ccc(-n2ncc3c2CCCC3NC(=O)c2cnccn2)cc1C", "note": "(stereo not drawn)", "inhibition": "-27.6%"}
{"smiles": "Cc1cccc(Nc2nc(NCCO)nc(N3CCCC3)n2)c1", "inhibition": "4.82%"}
{"smiles": "CC1=C(C(=O)OC2CCCCC2)C(c2cccnc2)n2ncnc2N1", "note": "(stereo not drawn)", "inhibition": "-21.7%"}
{"smiles": "C[C@@H]1C[C@@H]2O[C@H]2/C=C\\C=C\\C(=O)Cc2c(Cl)c(O)cc(O)c2C(=O)O1", "inhibition": "83.8% (active)"}
{"smiles": "CCCCC(CC)CNC(=O)C(=O)C1C(=O)Nc2ccccc21", "note": "(stereo not drawn)", "inhibition": "13.5%"}
{"smiles": "O=C(c1ccco1)N1CCN(CC(=O)N(C2CCCCC2)C2CCS(=O)(=O)C2)CC1", "note": "(stereo not drawn)", "inhibition": "-18.1%"}
{"smiles": "CCNC(=O)CCc1nc(-c2ccc(C(C)(C)C)cc2)no1", "inhibition": "87.2% (active)"}
{"smiles": "CCCc1nc2c(C)cc(-c3nc4ccccc4n3C)cc2n1Cc1ccc(-c2ccccc2C(=O)O)cc1", "inhibition": "44.7% (active)"}
{"smiles": "COc1ccc(CNC(=O)C[C@H]2C[C@H](C(=O)N3CCOCC3)[C@@]3(C)c4[nH]c5cc(CCC(=O)N(C)C)ccc5c4CCN3C2=O)cc1OC", "inhibition": "11.5%"}
{"smiles": "Cc1[nH][nH]c(=O)c1C(c1ccc(-c2ccc(Cl)cc2)o1)c1c(C)[nH][nH]c1=O", "inhibition": "15.2%"}
{"smiles": "O=c1[nH]c(-c2ccccc2)c(-c2ccccc2)[nH]1", "inhibition": "35.4% (active)"}
{"smiles": "Cc1nc(Cl)c(C#N)c2c1CCCC2", "inhibition": "22.3%"}
{"smiles": "CCOC(=O)N1CCN(S(=O)(=O)c2ccc(-n3cnnn3)cc2)CC1", "inhibition": "-11.9%"}
{"smiles": "COc1cc(NC(=O)C2CC(c3ccccc3O)=NO2)c(OC)cc1Cl", "note": "(stereo not drawn)", "inhibition": "10.9%"}
{"smiles": "O=C1Nc2ccc(Br)cc2/C1=N/N=C/C1=C(N2CCOCC2)C(=C\\c2ccccc2)/CC1", "inhibition": "13.3%"}
{"smiles": "O=C(CN1C(=O)c2ccccc2S1(=O)=O)NC1CCCCC1", "inhibition": "9.89%"}
{"smiles": "CC(=O)c1nc2ccccc2n1Cc1ccccc1", "inhibition": "3.31%"}
{"smiles": "CN(C)S(=O)(=O)c1ccc(N2CCCC2)c(C(=O)Nc2ccc(Br)cc2F)c1", "inhibition": "9.57%"}
{"smiles": "NC(=O)CC(NC(=O)Cc1cccc2ccccc12)c1ccc(NCc2cc(F)ccc2F)c([N+](=O)[O-])c1", "note": "(stereo not drawn)", "inhibition": "9.25%"}
{"smiles": "COCCNC(=O)C1CCN(C(=O)C2CC(=O)N(c3ccc(C)cc3)C2)CC1", "note": "(stereo not drawn)", "inhibition": "-0.961%"}
{"smiles": "CCOc1ccccc1C1CC(c2ccc(Cl)cc2)Nc2nc(N)nn21", "note": "(stereo not drawn)", "inhibition": "-1.91%"}
